Here are results for 16 compounds from PubChem BioAssay (NCATS).

This test concerns the target Cytochrome P450 3A7 (Homo sapiens) (UniProt P24462). In words: Cytochrome P450 family 3 subfamily A member 7 (CYP3A7) small molecule antagonists: luciferase biochemical qHTS assay (AID 1963596). Further: nearly all actives have a fitted effect of over 40% in size. The gist of the method:
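P450-Glo luminescent assay: CYP3A7 enzyme converts a proluciferin substrate to luciferin, detected by luciferase reagent; light proportional to activity. Compounds in DMSO preincubated 10 min with enzyme-substrate mix at room temperature, then NADPH regeneration added for 1 h.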
On the technique in general: qHTS replaces the single test concentration by a dilution series.

Inconclusive results are not listed. A call without a number means that no potency is given here. Calls of active or inactive are those of the source. The call rests on the fitted dose curve; in most records, active means well fitted inhibition curve with a large enough effect; inconclusive means small, poorly fitted or top-dose-only effect; inactive means no such curve, though single readings can be large or run the other way.
Potency means the concentration at half of the fitted maximal effect.

Chain of Cytochrome P450 3A7 (Homo sapiens) (P24462 whole entry, looked up): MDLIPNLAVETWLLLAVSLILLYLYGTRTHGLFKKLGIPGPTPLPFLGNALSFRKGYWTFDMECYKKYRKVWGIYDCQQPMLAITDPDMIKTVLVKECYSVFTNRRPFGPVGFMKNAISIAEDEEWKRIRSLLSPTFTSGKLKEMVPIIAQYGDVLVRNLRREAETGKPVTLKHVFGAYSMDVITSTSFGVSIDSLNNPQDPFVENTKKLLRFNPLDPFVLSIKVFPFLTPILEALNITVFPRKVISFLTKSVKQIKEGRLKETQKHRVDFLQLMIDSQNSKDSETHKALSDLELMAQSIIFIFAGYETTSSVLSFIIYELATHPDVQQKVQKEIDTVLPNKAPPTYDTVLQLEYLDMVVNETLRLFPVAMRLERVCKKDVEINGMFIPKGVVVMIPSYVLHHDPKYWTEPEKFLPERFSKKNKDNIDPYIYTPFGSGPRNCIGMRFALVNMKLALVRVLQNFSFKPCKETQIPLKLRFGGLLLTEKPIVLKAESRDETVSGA

Turning to `CCC(COC)n1nnc2c(Nc3ccc(OC)cc3C)nc(C)cc21` (stereo unspecified), the Potency result is “inactive”. Consider `Cc1noc(=O)c2ccc(NC(=O)C(O)(CC(C)(C)c3cccc4c3OCC4)C(F)(F)F)cc12` (stereo unspecified), for which the Potency result was “inactive”. Regarding `COC(C)=O`, the Potency entry was “inactive”.

Turning to `Cc1cc(CS(=O)(=O)c2ccccc2)cc(OCc2ccc(CN3CCCC3CO)cc2)c1` (stereo unspecified), the Potency entry was “inactive”.

Regarding `CC(=O)Nc1ccc(C)cc1-c1nc2ccccc2n(CC(=O)Nc2cc(Cl)ccc2C)c1=O`, the Potency entry is “inactive”. With `O=C(OC(C(F)(F)F)C(F)(F)F)N1CCN(Cc2cccc(Oc3ccccc3)c2)CC1`, the Potency entry is “inactive”. Consider `C[C@H](CCCC(C)(C)O)[C@H]1CC[C@H]2[C@@H]3CC=C4C[C@@H](O)CC[C@]4(C)[C@H]3CC[C@]12C`, for which the Potency result was “inactive”.

For the compound `CCc1ccc(OCCn2c(C3CC(=O)N(Cc4ccc(F)cc4)C3)nc3ccccc32)cc1` (stereo unspecified), the Potency entry is “inactive”. With `COc1ccc(-c2nc(-c3ccc(-c4cccc(Cl)c4)o3)[nH]c2-c2ccc(OC)cc2)cc1` the entry was “inactive”. The entry for `O=C(O)C1CSC(C(=O)O)N1` (stereo unspecified) is “inactive”. With `Cc1ccc(Cn2c(SCc3ccc(C(=O)N4CCCCCC4)cc3)nc3ccncc32)cc1` the entry was “inactive”; with `Cc1cc(N)c2cc(NC(=O)Nc3ccc4nc(C)cc(N)c4c3)ccc2n1`, “inactive”. As for `CCCCC(CC)COC(=O)CC(C(=O)OCC(CC)CCCC)S(=O)(=O)O` (stereo unspecified), the Potency entry is “inactive”. The figure for `CCN1CCC[C@@H]1CNC(=O)c1ccc2c(c1)NC(=O)c1cccc(C)c1S2` is 20 µM (active).

Turning to `Cc1ccc(-n2c(SCc3cccc(F)c3)nc3[nH]ncc3c2=O)cc1C`, the Potency entry is “inactive”. The entry for `COC(=O)c1c(-c2ccc(Cl)cc2)noc1N1CCN(c2ccccc2OC)CC1` is “inactive”.
